What all share (experiment): DAPPL (digital affinity profiling via proximity ligation, sequencing); 10 mM Tris-HCl pH 7.5, 50 mM NaCl, 1 mM DTT, 4% glycerol, room temperature, 30 min; GST-TFs on glutathione beads, 16-mer random dsDNA library, 0.1% formaldehyde crosslink after washing; high values mean tight binding
Common to all, as to details: protein: recombinant; tags: N-terminal GST; dsDNA, one strand shown

One experiment has as its target T1, FLI1 (Homo sapiens, UniProt Q01543 1-452).
T1 sequence: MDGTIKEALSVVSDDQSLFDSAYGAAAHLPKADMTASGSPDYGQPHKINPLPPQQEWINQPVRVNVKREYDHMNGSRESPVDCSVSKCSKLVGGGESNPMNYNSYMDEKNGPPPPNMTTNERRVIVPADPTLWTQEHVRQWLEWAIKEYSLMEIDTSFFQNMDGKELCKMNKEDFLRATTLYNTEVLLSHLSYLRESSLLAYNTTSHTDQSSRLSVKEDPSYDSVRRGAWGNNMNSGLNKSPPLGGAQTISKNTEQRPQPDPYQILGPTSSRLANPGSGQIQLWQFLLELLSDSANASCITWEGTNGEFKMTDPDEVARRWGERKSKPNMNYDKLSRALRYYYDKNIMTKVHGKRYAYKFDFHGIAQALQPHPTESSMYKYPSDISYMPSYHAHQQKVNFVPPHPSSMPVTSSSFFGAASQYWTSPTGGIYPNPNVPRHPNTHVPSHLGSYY
The method, boiled down:
(§1)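 Pools of DNA-barcoded human transcription factors, expressed in yeast as GST fusions on glutathione beads and combined with a tag-only sample, were incubated with 200 nmole of a 16-mer random double-stranded DNA library. Incubation took 30 min at room temperature in Tris/NaCl/DTT/glycerol buffer and was followed by washing, 0.1% formaldehyde crosslinking, proximity ligation (BsaI/T4 ligase, 1 h, 37 °C), PCR amplification and sequencing on an Illumina NextSeq500. Binding signal is the ratio of a hexamer's read frequency for a factor to its frequency for the tag-only sample.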

The target in the next experiment is T2, ELK1 (Homo sapiens, UniProt P19419 1-428).
T2 sequence: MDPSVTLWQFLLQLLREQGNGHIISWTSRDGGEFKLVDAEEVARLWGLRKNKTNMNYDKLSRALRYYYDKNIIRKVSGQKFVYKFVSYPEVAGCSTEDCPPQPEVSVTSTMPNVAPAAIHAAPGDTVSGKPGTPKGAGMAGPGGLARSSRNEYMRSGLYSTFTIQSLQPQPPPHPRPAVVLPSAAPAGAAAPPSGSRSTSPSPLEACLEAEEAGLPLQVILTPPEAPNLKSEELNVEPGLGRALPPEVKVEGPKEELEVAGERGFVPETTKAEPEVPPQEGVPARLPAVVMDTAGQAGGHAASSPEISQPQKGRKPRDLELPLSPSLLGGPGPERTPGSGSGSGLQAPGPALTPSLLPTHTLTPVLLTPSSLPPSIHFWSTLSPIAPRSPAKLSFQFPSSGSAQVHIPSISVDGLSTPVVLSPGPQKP
The method, boiled down: as §1

For another experiment, the target named is T3, GABPA (Homo sapiens, UniProt Q06546 1-454).
T3 sequence: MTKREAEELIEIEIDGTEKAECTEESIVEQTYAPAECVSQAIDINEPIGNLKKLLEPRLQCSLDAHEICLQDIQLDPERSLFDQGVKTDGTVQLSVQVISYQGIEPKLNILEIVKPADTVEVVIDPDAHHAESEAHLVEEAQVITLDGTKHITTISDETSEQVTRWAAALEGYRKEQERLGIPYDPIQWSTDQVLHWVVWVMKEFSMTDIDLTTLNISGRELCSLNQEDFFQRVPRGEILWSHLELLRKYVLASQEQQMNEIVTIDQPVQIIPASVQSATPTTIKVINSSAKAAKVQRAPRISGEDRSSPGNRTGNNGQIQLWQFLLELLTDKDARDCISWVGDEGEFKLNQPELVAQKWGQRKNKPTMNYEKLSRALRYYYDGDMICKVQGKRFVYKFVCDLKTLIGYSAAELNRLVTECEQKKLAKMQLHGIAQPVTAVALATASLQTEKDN
The method, boiled down:
as §1

A further experiment addresses T4, ERG (Homo sapiens, UniProt P11308 1-479).
T4 sequence: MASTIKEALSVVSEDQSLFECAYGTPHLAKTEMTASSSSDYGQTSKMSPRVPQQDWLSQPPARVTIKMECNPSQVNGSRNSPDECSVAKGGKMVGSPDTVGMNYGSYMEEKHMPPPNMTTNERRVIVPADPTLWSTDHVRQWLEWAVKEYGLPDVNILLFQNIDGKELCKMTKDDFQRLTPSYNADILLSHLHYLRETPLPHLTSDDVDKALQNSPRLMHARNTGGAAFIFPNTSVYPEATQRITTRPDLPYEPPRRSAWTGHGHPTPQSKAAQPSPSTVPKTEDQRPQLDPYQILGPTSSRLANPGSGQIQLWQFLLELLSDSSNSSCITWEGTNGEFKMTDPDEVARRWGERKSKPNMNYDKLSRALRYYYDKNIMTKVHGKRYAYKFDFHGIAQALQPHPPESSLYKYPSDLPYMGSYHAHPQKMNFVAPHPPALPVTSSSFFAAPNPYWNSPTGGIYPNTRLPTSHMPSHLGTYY
Summed up: as §1

A further experiment concerns the target ELF1 (Homo sapiens, UniProt P32519 1-619). Summed up:
as §1

The target in the next experiment is T5, EHF (Homo sapiens, UniProt Q9NZC4 1-300).
T5 sequence: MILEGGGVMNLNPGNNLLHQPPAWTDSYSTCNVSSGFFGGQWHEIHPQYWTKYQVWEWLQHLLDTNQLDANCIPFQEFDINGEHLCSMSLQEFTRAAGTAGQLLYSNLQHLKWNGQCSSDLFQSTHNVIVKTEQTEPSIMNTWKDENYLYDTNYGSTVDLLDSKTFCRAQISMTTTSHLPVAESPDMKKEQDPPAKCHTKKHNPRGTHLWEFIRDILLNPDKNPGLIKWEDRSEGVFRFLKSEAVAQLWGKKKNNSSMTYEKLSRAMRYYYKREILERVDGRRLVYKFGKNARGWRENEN
The method, boiled down:
as §1

Another experiment concerns the target SPIB (Homo sapiens, UniProt Q01892 1-262). Summed up:
as §1

The target of the next experiment is T6, FEV (Homo sapiens, UniProt Q99581 1-238).
T6 sequence: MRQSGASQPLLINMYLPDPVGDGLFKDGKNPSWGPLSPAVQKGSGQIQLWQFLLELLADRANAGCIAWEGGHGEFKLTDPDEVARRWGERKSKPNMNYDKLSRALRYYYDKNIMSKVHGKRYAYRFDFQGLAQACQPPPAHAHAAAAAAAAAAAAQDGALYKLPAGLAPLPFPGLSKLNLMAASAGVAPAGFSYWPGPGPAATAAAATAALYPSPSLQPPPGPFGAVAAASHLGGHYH
The method, boiled down:
as §1

The next experiment deals with ETV5 (Homo sapiens, UniProt P41161 1-510). The method, boiled down:
as §1

The target of the next experiment is T7, SPIC (Homo sapiens, UniProt Q8N5J4 1-248).
T7 sequence: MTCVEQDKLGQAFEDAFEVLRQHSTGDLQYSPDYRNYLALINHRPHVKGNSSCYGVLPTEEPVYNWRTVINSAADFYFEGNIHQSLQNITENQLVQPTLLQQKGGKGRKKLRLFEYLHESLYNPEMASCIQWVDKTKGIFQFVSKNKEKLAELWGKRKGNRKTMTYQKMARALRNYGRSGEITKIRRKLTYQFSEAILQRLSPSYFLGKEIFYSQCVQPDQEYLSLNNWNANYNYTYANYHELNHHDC
The method, boiled down:
as §1

Another experiment deals with ELF4 (Homo sapiens, UniProt Q99607 1-663). The method, boiled down: as §1
Sequence of ELF4 (Q99607 whole entry): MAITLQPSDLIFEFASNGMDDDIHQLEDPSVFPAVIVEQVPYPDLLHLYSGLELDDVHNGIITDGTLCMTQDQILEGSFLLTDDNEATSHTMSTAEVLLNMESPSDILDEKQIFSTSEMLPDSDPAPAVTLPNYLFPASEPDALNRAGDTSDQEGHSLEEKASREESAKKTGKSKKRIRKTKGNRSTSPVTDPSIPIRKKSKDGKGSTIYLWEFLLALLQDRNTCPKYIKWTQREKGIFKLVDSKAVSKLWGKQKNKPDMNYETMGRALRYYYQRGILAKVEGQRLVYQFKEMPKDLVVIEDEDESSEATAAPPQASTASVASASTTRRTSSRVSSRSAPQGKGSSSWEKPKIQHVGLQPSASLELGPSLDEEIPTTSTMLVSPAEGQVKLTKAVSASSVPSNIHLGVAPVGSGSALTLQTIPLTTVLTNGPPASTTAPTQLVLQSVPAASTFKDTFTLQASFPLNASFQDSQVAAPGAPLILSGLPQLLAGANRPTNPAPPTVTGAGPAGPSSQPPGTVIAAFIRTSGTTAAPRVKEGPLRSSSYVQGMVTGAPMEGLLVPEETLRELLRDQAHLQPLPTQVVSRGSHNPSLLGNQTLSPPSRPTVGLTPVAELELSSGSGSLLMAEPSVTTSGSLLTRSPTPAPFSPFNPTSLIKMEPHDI
The next experiment has as its target ETV1 (Homo sapiens, UniProt P50549 1-477). The method, boiled down:
as §1

A further experiment addresses T8, ERF (Homo sapiens, UniProt P50548 1-548).
T8 sequence: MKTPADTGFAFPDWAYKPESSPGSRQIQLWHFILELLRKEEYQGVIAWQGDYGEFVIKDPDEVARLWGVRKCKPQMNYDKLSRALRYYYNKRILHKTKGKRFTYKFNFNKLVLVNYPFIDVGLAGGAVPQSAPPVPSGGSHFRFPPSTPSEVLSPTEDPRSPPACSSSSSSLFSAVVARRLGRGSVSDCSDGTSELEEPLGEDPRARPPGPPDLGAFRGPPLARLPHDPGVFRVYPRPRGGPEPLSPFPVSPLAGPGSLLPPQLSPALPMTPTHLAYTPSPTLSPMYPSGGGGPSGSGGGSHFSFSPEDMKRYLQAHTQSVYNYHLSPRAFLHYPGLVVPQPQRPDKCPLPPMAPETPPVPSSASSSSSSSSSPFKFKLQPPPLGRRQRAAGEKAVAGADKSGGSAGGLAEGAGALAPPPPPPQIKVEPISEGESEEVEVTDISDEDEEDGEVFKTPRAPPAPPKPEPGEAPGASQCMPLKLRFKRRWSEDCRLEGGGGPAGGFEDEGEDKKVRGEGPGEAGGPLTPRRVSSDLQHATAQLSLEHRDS
Summed up:
as §1

The target in another experiment is T9, ETV3L (Homo sapiens, UniProt Q6ZN32 1-361).
T9 sequence: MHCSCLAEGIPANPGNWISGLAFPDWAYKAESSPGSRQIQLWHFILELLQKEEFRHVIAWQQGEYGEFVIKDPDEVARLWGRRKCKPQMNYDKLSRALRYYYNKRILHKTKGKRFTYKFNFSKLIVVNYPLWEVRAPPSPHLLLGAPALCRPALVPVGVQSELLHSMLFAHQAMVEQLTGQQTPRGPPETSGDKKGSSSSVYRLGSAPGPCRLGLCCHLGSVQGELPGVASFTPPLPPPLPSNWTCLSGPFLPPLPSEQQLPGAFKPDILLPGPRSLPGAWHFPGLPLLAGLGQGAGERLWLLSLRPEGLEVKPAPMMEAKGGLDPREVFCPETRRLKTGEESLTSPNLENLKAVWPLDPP
Summed up:
as §1

The next experiment deals with T10, ETS2 (Homo sapiens, UniProt P15036 1-469).
T10 sequence: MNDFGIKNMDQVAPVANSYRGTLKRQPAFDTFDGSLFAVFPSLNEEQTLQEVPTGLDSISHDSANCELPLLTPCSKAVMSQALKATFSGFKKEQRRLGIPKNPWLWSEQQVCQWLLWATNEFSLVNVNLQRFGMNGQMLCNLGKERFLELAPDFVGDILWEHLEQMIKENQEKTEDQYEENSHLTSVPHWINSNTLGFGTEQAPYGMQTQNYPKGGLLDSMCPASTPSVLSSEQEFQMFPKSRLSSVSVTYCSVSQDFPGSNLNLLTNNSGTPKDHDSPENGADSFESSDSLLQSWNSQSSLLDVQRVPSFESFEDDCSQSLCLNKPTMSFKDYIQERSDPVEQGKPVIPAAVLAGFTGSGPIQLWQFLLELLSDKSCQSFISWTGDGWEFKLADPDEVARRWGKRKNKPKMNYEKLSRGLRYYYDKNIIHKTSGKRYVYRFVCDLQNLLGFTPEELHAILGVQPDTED
Summed up: as §1

The target in a further experiment is T11, SPDEF (Homo sapiens, UniProt O95238 1-335).
T11 sequence: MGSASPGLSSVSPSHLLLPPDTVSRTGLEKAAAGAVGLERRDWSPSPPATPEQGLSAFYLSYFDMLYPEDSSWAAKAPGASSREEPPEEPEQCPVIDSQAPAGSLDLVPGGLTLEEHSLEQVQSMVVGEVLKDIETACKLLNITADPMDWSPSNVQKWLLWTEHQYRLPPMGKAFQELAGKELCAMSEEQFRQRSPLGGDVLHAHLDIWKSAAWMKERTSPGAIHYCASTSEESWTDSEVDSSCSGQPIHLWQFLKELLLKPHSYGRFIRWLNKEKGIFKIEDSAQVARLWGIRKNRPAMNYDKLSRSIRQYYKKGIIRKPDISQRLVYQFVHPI
The method, boiled down:
as §1

For the next experiment, the target named is T12, ETV3 (Homo sapiens, UniProt P41162-2 1-143).
T12 sequence: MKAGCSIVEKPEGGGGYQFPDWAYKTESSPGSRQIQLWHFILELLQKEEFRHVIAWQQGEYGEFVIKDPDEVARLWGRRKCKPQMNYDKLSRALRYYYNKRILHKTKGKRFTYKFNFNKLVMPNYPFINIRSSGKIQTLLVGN
The method, boiled down: as §1

Another experiment concerns the target ETV6 (Homo sapiens, UniProt P41212 1-452). The method, boiled down: as §1

Sequence of ELF1 (P32519 whole entry): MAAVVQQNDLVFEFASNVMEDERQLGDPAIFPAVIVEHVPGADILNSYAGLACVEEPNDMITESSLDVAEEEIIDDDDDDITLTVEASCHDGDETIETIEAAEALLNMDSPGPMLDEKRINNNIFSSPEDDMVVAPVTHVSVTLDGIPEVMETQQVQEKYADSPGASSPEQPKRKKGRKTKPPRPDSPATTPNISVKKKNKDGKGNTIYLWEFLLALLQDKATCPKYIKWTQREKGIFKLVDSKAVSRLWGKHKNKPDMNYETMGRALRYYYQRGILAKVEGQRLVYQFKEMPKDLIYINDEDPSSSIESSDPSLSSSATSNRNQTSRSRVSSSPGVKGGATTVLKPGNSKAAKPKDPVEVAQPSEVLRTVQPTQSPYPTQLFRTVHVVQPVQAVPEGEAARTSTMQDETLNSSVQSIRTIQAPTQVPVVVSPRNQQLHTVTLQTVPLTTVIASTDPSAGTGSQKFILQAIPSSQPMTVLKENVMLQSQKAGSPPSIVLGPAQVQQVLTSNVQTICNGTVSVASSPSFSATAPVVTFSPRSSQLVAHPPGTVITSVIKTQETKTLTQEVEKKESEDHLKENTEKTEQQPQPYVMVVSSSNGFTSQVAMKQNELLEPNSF
Sequence of ETV6 (P41212 whole entry): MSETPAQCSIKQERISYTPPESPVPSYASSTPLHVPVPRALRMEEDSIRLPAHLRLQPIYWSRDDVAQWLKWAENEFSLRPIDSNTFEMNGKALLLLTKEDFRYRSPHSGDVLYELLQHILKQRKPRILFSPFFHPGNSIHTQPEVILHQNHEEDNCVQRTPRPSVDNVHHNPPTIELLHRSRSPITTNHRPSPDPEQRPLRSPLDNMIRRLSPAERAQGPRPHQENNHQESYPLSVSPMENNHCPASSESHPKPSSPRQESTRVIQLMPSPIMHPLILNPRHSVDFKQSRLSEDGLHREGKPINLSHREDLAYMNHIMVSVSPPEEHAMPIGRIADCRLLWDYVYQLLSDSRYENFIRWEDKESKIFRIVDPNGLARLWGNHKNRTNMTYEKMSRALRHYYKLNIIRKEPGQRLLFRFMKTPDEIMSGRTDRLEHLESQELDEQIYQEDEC
Sequence of SPIB (Q01892 whole entry): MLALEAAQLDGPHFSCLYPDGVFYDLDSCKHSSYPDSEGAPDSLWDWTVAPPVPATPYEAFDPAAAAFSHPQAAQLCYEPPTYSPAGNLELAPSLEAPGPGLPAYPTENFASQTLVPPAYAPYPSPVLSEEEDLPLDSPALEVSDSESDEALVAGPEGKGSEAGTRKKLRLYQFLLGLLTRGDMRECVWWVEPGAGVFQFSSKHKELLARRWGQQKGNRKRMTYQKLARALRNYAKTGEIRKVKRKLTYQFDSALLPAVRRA
Sequence of ETV5 (P41161 whole entry): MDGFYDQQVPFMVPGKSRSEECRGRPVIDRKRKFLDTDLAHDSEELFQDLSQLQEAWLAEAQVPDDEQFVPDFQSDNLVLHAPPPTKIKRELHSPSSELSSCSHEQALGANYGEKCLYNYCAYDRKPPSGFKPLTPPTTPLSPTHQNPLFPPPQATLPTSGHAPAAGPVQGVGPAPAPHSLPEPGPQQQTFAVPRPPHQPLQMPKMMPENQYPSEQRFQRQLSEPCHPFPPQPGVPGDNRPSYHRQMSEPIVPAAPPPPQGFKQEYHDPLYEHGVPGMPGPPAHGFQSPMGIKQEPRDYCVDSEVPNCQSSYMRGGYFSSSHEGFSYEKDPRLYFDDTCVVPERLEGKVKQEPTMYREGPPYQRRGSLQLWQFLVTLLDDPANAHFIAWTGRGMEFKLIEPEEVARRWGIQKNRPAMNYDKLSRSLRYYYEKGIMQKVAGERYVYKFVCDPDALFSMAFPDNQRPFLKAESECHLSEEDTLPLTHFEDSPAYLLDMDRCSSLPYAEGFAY
Sequence of ETV1 (P50549 whole entry): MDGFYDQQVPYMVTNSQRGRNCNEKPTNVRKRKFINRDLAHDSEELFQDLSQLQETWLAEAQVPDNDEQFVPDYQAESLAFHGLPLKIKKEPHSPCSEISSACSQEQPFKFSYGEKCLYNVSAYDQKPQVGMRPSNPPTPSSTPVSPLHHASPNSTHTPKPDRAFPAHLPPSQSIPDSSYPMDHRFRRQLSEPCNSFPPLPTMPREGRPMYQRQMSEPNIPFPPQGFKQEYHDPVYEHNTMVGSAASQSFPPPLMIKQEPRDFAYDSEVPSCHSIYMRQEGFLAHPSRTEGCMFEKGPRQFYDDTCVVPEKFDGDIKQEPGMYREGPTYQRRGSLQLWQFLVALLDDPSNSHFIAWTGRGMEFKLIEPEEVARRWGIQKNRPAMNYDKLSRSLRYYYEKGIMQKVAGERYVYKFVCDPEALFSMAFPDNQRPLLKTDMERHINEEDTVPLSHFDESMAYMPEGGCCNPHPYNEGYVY

For CCACAC, the binding signal with FLI1 was 1.07 fold enrichment (6-mer frequency, TF over GST control); with ELK1 it was 1.07 fold enrichment (6-mer frequency, TF over GST control); with GABPA it was 1.1 fold enrichment (6-mer frequency, TF over GST control); in the experiment with ERG it was 1.07 fold enrichment (6-mer frequency, TF over GST control); with ELF1 it was 1.12 fold enrichment (6-mer frequency, TF over GST control); in the experiment with EHF, 1.12 fold enrichment (6-mer frequency, TF over GST control). The binding signal was 1.04 fold enrichment (6-mer frequency, TF over GST control) with SPIB; 1.11 fold enrichment (6-mer frequency, TF over GST control) with FEV; 1.11 fold enrichment (6-mer frequency, TF over GST control) with ETV5; 1.18 fold enrichment (6-mer frequency, TF over GST control) with SPIC; 1.1 fold enrichment (6-mer frequency, TF over GST control) with ELF4; 1.1 fold enrichment (6-mer frequency, TF over GST control) with ETV1. Also, the binding signal is 1.08 fold enrichment (6-mer frequency, TF over GST control) with ERF; 1.11 fold enrichment (6-mer frequency, TF over GST control) with ETV3L; 1.03 fold enrichment (6-mer frequency, TF over GST control) with ETS2; 1.13 fold enrichment (6-mer frequency, TF over GST control) with SPDEF; 1 fold enrichment (6-mer frequency, TF over GST control) with ETV3; 1.02 fold enrichment (6-mer frequency, TF over GST control) with ETV6.

The record behind these values is publication PMC7862700, “An all-to-all approach to the identification of sequence-specific readers for epigenetic DNA modifications on cytosine”.
